# Measurements reported in paper PMC5540273 (PLoS ONE, 2017).
# System: T1, RSK4(Kin.Dom.1-N-terminal)
# T1 construct: gene RPS6KA6
# Details: concentration: 1 μM, replicates: in singlicate; n = 1
# 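Also: KINOMEscan kinase panel screen.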
row,Structure (SMILES),%Inh [%]
1,CNCc1ccc2nc(NC(=O)c3ccc(C(C)(C)C)cc3)cn2c1,27
2,Nc1nccc(-c2c(-c3ccc(F)cc3)ncn2C2CCN(Cc3ccccc3)CC2)n1 [SB-219980],30
3,CNc1nc(-c2ccc3c(N)n[nH]c3c2)cc(N2C[C@@H](C(=O)NC3CCCCC3)OC[C@H]2C)n1 [GSK2375584],0
4,O=c1cc(N2CCOCC2)nc2n(Cc3cccc(Cl)c3Cl)c3ccccc3n12 [GSK2299009],0
5,COc1ccc(Nc2nccc(N3CCC(NC(=O)C(C)c4ccc(Cl)cc4)C3)n2)cc1 (stereo not drawn) [GSK1379735],0
6,Cn1cnc2c(N)ncnc21 [SKF-97623],0
7,Fc1ccc(-c2nc3n(c2-c2ccncc2)CCS3)cc1 [GI98581],0
8,COC(=O)c1cccc(NC(=O)NC2CCN(c3ccnc(Nc4ccc(OC)cc4)n3)C2)c1 (stereo not drawn) [GSK1379746],0
9,Cn1cncc1-c1cc2c(Nc3ccc(OCc4ccccc4)cc3)ncnc2cn1 [GW281179],0
10,CNC(=O)c1ccc(C)c(-n2c(C)cc(OCc3ccc(F)cc3F)c(Br)c2=O)c1,0
11,CC(=O)c1c(C)c2cnc(Nc3ccc(N4CCNCC4)cn3)nc2n(C2CCCC2)c1=O,0
12,COc1ccc(CSc2nnc(-c3ccc4c(c3)CCO4)o2)cc1,0
13,COc1ccc(CSc2nnc(-c3ccc4nccn4c3)o2)cc1C(F)(F)F,30
14,CN1c2ccc(-c3ccc(C(N)=O)cc3)cc2-c2[nH]ncc2S1(=O)=O,0
15,O=C1NC(=O)C(c2ccc(Cl)cc2)=C1Nc1cccc(Cl)c1 [SB-317651],0
16,COC(=O)C(Cc1ccccc1)NC(=O)NC1CCN(c2ccnc(Nc3ccc(F)cc3)n2)C1 (stereo not drawn) [GSK1379714],1
17,COc1ccc(Nc2nccc(NCCNC(=O)Nc3cc(C)ccc3C)n2)cc1 [GSK1379899],0
18,COc1ccc(Nc2nccc(N3CCC(NC(=O)C(C)c4ccc(Cl)cc4)CC3)n2)cc1 (stereo not drawn) [GSK1379812],0

row,Structure (SMILES),%Inh [%]
1,Fc1ccc(-c2nc[nH]c2-c2ccncc2)cc1 [SB-217360],16
2,CCn1c(-c2ccccc2)nc2cnccc21 [SB-733416],8
3,CS(=O)(=O)CCNCc1nc(-c2ccc3ncnc(Nc4ccc(OCc5ccccc5)c(Cl)c4)c3c2)cs1.Cl [GW582764],0
4,Cl.Cl.Cl.N#Cc1ccc(CCNc2nccc(-c3cccc(CN4CCNCC4)c3)n2)cc1 [GSK2137462],0
5,Cc1cccc2c(-c3ccncn3)c(-c3ccc(F)cc3)nn12 [GW515532],0
6,Nc1ncnc2occ(-c3ccc4c(c3)CCN4C(=O)Cc3cc(F)ccc3F)c12 [GSK2645446],0
7,COc1cccc(CNC(=O)NC2CCN(c3ccnc(Nc4ccc(F)cc4)n3)C2)c1 (stereo not drawn) [GSK1379723],0
8,COc1ccc(CSc2nnc(-c3ccc4ncsc4c3)o2)cc1C(F)(F)F,0
9,CCCCc1nn2ncccc2c1-c1ccnc(NC2CC2)n1 [GW684374],0
10,CCc1ccc(-c2ccc3c(c2)-c2n[nH]cc2S(=O)(=O)N3C)cc1,1
11,COc1ccc(-c2coc3ccc(-c4nnc(C)o4)cc23)cc1,22
12,Cc1nccc(-c2c(-c3ccc(F)cc3)ncn2CCCN2CCOCC2)n1.Cl [SB-282975],22
13,Cc1ccc(NC(=O)Nc2ccccc2)cc1-c1ccc(C(=O)Nc2ccncc2)cc1 [GSK1398471],0
14,CC(C)c1cc(-c2ccc3c(N)n[nH]c3c2)nc(N)n1 [GSK2250882],0
15,COc1cccc(NC(=O)Nc2ccc(C)c(-c3ccc(C(=O)Nc4ccncc4)cc3)c2)c1 [GSK1398474],0
16,CSc1ccc(-c2nc3n(c2-c2ccncc2)CCC3)cc1 [SKF-105561],8
17,COC(=O)c1cccc(NC(=O)NC2CCN(c3ccnc(Nc4ccc(F)cc4)n3)C2)c1 (stereo not drawn) [GSK1379725],0
18,Fc1ccc(-c2nn3cccc(F)c3c2-c2ccncc2)cc1 [GW475620],16

# System: T2, RSK4(Kin.Dom.2-C-terminal)
# T2 construct: gene RPS6KA6
# Details: concentration: 1 μM, replicates: in singlicate; n = 1
row,Structure (SMILES),%Inh [%]
1,CNCc1ccc2nc(NC(=O)c3ccc(C(C)(C)C)cc3)cn2c1,7
2,Nc1nccc(-c2c(-c3ccc(F)cc3)ncn2C2CCN(Cc3ccccc3)CC2)n1 [SB-219980],63
3,CNc1nc(-c2ccc3c(N)n[nH]c3c2)cc(N2C[C@@H](C(=O)NC3CCCCC3)OC[C@H]2C)n1 [GSK2375584],20
4,O=c1cc(N2CCOCC2)nc2n(Cc3cccc(Cl)c3Cl)c3ccccc3n12 [GSK2299009],5
5,COc1ccc(Nc2nccc(N3CCC(NC(=O)C(C)c4ccc(Cl)cc4)C3)n2)cc1 (stereo not drawn) [GSK1379735],7
6,Cn1cnc2c(N)ncnc21 [SKF-97623],2
7,Fc1ccc(-c2nc3n(c2-c2ccncc2)CCS3)cc1 [GI98581],88
8,COC(=O)c1cccc(NC(=O)NC2CCN(c3ccnc(Nc4ccc(OC)cc4)n3)C2)c1 (stereo not drawn) [GSK1379746],0
9,Cn1cncc1-c1cc2c(Nc3ccc(OCc4ccccc4)cc3)ncnc2cn1 [GW281179],9
10,CNC(=O)c1ccc(C)c(-n2c(C)cc(OCc3ccc(F)cc3F)c(Br)c2=O)c1,0
11,CC(=O)c1c(C)c2cnc(Nc3ccc(N4CCNCC4)cn3)nc2n(C2CCCC2)c1=O,1
12,COc1ccc(CSc2nnc(-c3ccc4c(c3)CCO4)o2)cc1,17
13,COc1ccc(CSc2nnc(-c3ccc4nccn4c3)o2)cc1C(F)(F)F,0
14,CN1c2ccc(-c3ccc(C(N)=O)cc3)cc2-c2[nH]ncc2S1(=O)=O,38
15,O=C1NC(=O)C(c2ccc(Cl)cc2)=C1Nc1cccc(Cl)c1 [SB-317651],13
16,COC(=O)C(Cc1ccccc1)NC(=O)NC1CCN(c2ccnc(Nc3ccc(F)cc3)n2)C1 (stereo not drawn) [GSK1379714],9
17,COc1ccc(Nc2nccc(NCCNC(=O)Nc3cc(C)ccc3C)n2)cc1 [GSK1379899],0
18,COc1ccc(Nc2nccc(N3CCC(NC(=O)C(C)c4ccc(Cl)cc4)CC3)n2)cc1 (stereo not drawn) [GSK1379812],0

row,Structure (SMILES),%Inh [%]
1,Fc1ccc(-c2nc[nH]c2-c2ccncc2)cc1 [SB-217360],87
2,CCn1c(-c2ccccc2)nc2cnccc21 [SB-733416],0
3,CS(=O)(=O)CCNCc1nc(-c2ccc3ncnc(Nc4ccc(OCc5ccccc5)c(Cl)c4)c3c2)cs1.Cl [GW582764],8
4,Cl.Cl.Cl.N#Cc1ccc(CCNc2nccc(-c3cccc(CN4CCNCC4)c3)n2)cc1 [GSK2137462],31
5,Cc1cccc2c(-c3ccncn3)c(-c3ccc(F)cc3)nn12 [GW515532],87
6,Nc1ncnc2occ(-c3ccc4c(c3)CCN4C(=O)Cc3cc(F)ccc3F)c12 [GSK2645446],15
7,COc1cccc(CNC(=O)NC2CCN(c3ccnc(Nc4ccc(F)cc4)n3)C2)c1 (stereo not drawn) [GSK1379723],6
8,COc1ccc(CSc2nnc(-c3ccc4ncsc4c3)o2)cc1C(F)(F)F,9
9,CCCCc1nn2ncccc2c1-c1ccnc(NC2CC2)n1 [GW684374],32
10,CCc1ccc(-c2ccc3c(c2)-c2n[nH]cc2S(=O)(=O)N3C)cc1,20
11,COc1ccc(-c2coc3ccc(-c4nnc(C)o4)cc23)cc1,15
12,Cc1nccc(-c2c(-c3ccc(F)cc3)ncn2CCCN2CCOCC2)n1.Cl [SB-282975],6
13,Cc1ccc(NC(=O)Nc2ccccc2)cc1-c1ccc(C(=O)Nc2ccncc2)cc1 [GSK1398471],6
14,CC(C)c1cc(-c2ccc3c(N)n[nH]c3c2)nc(N)n1 [GSK2250882],17
15,COc1cccc(NC(=O)Nc2ccc(C)c(-c3ccc(C(=O)Nc4ccncc4)cc3)c2)c1 [GSK1398474],22
16,CSc1ccc(-c2nc3n(c2-c2ccncc2)CCC3)cc1 [SKF-105561],70
17,COC(=O)c1cccc(NC(=O)NC2CCN(c3ccnc(Nc4ccc(F)cc4)n3)C2)c1 (stereo not drawn) [GSK1379725],0
18,Fc1ccc(-c2nn3cccc(F)c3c2-c2ccncc2)cc1 [GW475620],78
